For six molecules, composite z-score, z-score and composite Z-score results are on record in PubChem BioAssay.

Experiment [1] has as its system Human papillomavirus type 1a protein E7 (residues 44-93). Nature of the experiment: small molecules binding HPV E7 44-93 – biochemical, small-molecule microarray, residues 44-93, 635 nm fluorescence, primary screen (AID 1108).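 Also: E7 fragment applied at 1 µg/mL in TBST for 1 h at 4 C; score combines spot fluorescence with its signal to noise ratio.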 The note with it: fluorescence 635 nm, higher = more signal.
Experiment [2] is described as follows: hepatitis C replication reporter changes, two-sided – Huh7 cells, luciferase reporter, HCV replication inhibitor project, primary screen (AID 1109).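 Also: huh7 hepatoma cells harbouring a luciferase neomycin HCV replicon reporter; luciferase luminescence as measure of HCV replicon replication; test concentration not given here.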 Particulars: Huh7 HCV replicon luciferase reporter, 48 h; higher = more signal. On the technique in general: Reporter assays use an easily measured gene product as a stand-in for the process of interest.
Experiment [3] concerns the target Left-right determination factor 2 (Homo sapiens) (UniProt O00292). Kind of experiment: small molecules binding LEFTY2 protein – biochemical, small-molecule microarray, 635 nm fluorescence scan, primary screen (AID 1110). The note with it: higher = more signal.
The target in experiment [4] is Calmodulin-1 (Homo sapiens) (UniProt P0DP23). Kind of experiment: small molecules binding calmodulin-1 with EGTA – biochemical, small-molecule microarray, Cy5-labelled CALM1, profiling panel (AID 1111).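 Also: labelled calmodulin applied in Tris saline Tween buffer holding calcium plus EGTA and DTT.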 The note with it: Cy5-CALM1 binding fluorescence, higher = more signal.
The target is the same in experiment [5]. Kind of experiment: small molecules binding Ca-loaded calmodulin-1 – biochemical, small-molecule microarray, Cy5-labelled CALM1, plus calcium, artefact control for SMM control-protein annotation, profiling panel (AID 1112).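 Also: score merges spot fluorescence with signal to noise from triplicate slides.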 The note with it: Cy5-CALM1 binding fluorescence, higher = more signal.
The nature of experiment [6]: probe aWnt5a binding to arrayed compounds – biochemical, biotinylated probe, 635/667 nm fluorescence, primary screen (AID 1113).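 Also: score merges 667 nm fluorescence intensity with signal-to-noise per printed feature.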 The note with it: small-molecule microarray, higher = more signal.
Experiment [7] can be described thus: probe aShh binding to arrayed compounds – biochemical, biotinylated probe, 635/667 nm fluorescence, primary screen (AID 1114).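 Also: probe is biotin-labelled aShh protein from a stem cell growth factor screen; measures binding of labelled protein to compounds printed on the slide; score merges feature fluorescence at 667 nm with signal-to-noise.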 Particulars: small-molecule microarray, higher = more signal.
The nature of experiment [8]: probe aNog binding to arrayed compounds – biochemical, biotinylated probe, 635/667 nm fluorescence, primary screen (AID 1115).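 Also: probe is biotinylated aNog protein used at 0.15 µg/mL for 1 h at 4 C; z-score combines 667 nm fluorescence of each spot with its signal to noise.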 The note with it: small-molecule microarray, higher = more signal.
Experiment [9] concerns the target Torsin-1A-interacting protein 1 (Homo sapiens) (UniProt Q5JTV8). Kind of experiment: compound microarray binding of lysate hLAP1 – cell lysate, small-molecule microarray, COS7 lysate, 635/667 nm fluorescence, primary screen (AID 1116). The note with it: 635 nm fluorescence, higher = more signal.
The target of experiment [10] is Alpha-bungarotoxin (Bungarus multicinctus) (UniProt P60615). Nature of the experiment: compounds binding labelled alpha-BTX control protein – biochemical, small-molecule microarray, Alexa647 label, 635/667 nm fluorescence, artefact control for SMM control protein annotation, profiling panel (AID 1117). The note with it: alpha-BTX-A647 binding fluorescence, higher = more signal.
Sequence of Alpha-bungarotoxin (Bungarus multicinctus) (P60615 whole entry, looked up): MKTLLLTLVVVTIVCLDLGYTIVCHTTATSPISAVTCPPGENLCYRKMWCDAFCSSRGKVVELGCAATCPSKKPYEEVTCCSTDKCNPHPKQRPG

In a further experiment the target is Albumin (Bos taurus) (UniProt P02769). Kind of experiment: compounds binding labelled BSA control protein – biochemical, small-molecule microarray, Alexa647 label, 635/667 nm fluorescence, artefact control for SMM control protein annotation, profiling panel (AID 1118).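 Also: score merges 667 nm emission intensity and signal-to-noise per printed compound spot.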 Particulars: BSA-A647 binding, fluorescence 635 nm, higher = more signal.
Sequence of Albumin (Bos taurus) (P02769 whole entry, looked up): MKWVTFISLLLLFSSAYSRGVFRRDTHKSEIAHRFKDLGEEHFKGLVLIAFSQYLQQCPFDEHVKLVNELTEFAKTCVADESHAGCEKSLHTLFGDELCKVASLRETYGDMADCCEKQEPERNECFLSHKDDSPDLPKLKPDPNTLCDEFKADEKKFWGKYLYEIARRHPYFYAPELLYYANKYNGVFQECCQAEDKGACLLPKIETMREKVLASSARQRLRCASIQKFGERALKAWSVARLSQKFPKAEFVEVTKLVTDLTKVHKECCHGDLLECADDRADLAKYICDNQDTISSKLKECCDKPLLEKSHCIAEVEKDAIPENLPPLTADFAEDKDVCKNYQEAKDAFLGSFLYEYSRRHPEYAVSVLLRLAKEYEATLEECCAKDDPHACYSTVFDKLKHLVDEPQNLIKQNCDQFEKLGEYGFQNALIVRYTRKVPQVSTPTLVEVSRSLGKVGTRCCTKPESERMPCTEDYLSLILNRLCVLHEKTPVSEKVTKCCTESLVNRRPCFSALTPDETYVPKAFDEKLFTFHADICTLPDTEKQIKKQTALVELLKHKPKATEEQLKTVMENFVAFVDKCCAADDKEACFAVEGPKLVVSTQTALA
Experiment [11] in a line: probe aXIP binding to arrayed compounds – biochemical, NeuroSMM set, 635/667 nm fluorescence, primary screen (AID 1119).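 Also: probe is the protein aXip251-270 applied at 1 µg/mL to compound-printed slides; binding of probe to printed compounds measured as 667 nm fluorescence plus signal to noise.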 Particulars: small-molecule microarray, higher = more signal, called active from +8 up or from −8 down.
Experiment [12] in a line: probe aNOTCH3 binding on compound microarray – biochemical, small-molecule microarray, 635/667 nm fluorescence, primary screen (AID 1120).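 Also: probe is a biotin-tagged antibody raised against NOTCH3 rather than NOTCH3 protein; score merges spot fluorescence near 667 nm with spot signal to noise.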 The note with it: higher = more signal.
The nature of experiment [13]: probe aNOTCH2 binding on compound microarray – biochemical, small-molecule microarray, 635/667 nm fluorescence, primary screen (AID 1121).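 Also: score merges feature fluorescence read at 667 nm with its signal to noise.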 The note with it: higher = more signal.
For experiment [14], the target named is Carbonic anhydrase 2 (Homo sapiens) (UniProt P00918). Nature of the experiment: compounds binding carbonic anhydrase 2 – biochemical, small-molecule microarray, Alexa647-labelled CAII, profiling panel (AID 1122). Particulars: CAII-A647 binding fluorescence, higher = more signal.
Experiment [15] can be described thus: COS7 lysate on small-molecule microarray, probe aHis, 635 nm (AID 1123).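 Also: z-score combines 667nm fluorescence intensity with signal-to-noise per printed compound spot.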 The note with it: COS7 cell lysate, fluorescence, higher = more signal.
Experiment [16] in a line: probe aLAP1 signal on lysate-treated microarray – cell lysate, small-molecule microarray, COS7 lysate, primary screen (AID 1124).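 Also: lysate comes from COS7 cells expressing LAP1 and is applied at 0.3 µg/mL; score merges spot fluorescence near 667 nm with signal-to-noise over triplicate slides.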 The note with it: probe aLAP1, fluorescence, higher = more signal.
The next experiment has as its system Sam68 (KHDRBS1). Kind of experiment: compounds binding KHDRBS1 protein – biochemical, small-molecule microarray, 635 nm fluorescence, primary screen (AID 1125).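 Also: score merges 667 nm channel intensity with signal to noise over triplicate slides.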 The note with it: higher = more signal.
The subject of experiment [17] is Chordin-like protein 2 (CHRDL2). Kind of experiment: compounds binding chordin-like 2 – biochemical, small-molecule microarray, 635 nm fluorescence, primary screen (AID 1126).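 Also: printed compound slides probed with Chrdl2 protein at 4 µg/mL for 1 h at 4 C; score merges 667 nm emission intensity with signal to noise over three replicate slides.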 Particulars: fluorescence 635 nm, higher = more signal.
The target in experiment [18] is Concanavalin-A (Canavalia ensiformis) (UniProt P02866). Nature of the experiment: compounds binding concanavalin A lectin – biochemical, small-molecule microarray, Alexa647 label, 635 nm, artefact control for SMM control protein annotation, primary screen (AID 1127).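 Also: z combines 667 nm emission intensity with signal-to-noise across three replicate slides.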 Particulars: ConA-A647 binding fluorescence, higher = more signal.
Sequence of Concanavalin-A (Canavalia ensiformis) (P02866 whole entry, looked up): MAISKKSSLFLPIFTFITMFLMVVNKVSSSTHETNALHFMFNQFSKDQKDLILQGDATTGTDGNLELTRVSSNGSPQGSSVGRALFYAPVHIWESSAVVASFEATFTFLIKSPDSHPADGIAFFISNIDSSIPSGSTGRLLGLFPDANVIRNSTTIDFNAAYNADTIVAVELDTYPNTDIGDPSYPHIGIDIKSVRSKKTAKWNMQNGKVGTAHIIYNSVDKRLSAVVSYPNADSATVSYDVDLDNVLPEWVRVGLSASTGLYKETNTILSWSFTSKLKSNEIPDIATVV

Activity calls are given as the source filed them.

Sequence of Torsin-1A-interacting protein 1 (Homo sapiens) (Q5JTV8 whole entry, looked up): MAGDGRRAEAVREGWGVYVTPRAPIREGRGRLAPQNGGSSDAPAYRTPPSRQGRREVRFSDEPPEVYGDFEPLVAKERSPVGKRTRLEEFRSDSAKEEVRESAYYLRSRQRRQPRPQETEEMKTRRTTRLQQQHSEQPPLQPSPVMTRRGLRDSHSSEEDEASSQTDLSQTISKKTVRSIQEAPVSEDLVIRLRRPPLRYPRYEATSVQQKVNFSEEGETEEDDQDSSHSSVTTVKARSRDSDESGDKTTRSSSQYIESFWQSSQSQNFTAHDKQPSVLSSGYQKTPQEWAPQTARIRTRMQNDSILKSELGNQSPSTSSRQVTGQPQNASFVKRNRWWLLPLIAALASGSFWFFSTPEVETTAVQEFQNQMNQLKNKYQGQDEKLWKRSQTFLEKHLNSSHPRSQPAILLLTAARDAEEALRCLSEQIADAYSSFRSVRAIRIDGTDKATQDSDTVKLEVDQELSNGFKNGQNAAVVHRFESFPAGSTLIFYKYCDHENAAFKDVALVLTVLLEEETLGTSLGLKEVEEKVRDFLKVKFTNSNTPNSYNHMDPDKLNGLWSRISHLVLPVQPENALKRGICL
Sequence of Left-right determination factor 2 (Homo sapiens) (O00292 whole entry, looked up): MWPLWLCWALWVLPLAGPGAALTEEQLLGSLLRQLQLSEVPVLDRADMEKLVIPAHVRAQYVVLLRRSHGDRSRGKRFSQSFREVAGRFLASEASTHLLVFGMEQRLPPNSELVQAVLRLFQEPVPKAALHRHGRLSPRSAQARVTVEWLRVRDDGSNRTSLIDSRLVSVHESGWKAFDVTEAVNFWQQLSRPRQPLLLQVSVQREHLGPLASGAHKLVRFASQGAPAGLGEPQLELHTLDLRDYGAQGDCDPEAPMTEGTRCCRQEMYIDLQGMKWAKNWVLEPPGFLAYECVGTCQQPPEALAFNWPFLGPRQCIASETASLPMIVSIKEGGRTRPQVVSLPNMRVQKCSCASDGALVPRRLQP

As for `CO[C@H]1COC(=O)CC=C[C@H](C)[C@H](OC)COC(=O)[C@@H](C)NC(=O)CC=C[C@@H]1C`, the composite z-score in experiment [1] was -2.87; in [3], 0.953; in experiment [4], -0.735; in [5] it was -1.49; in [6], -0.101; in experiment [7], -0.0681. Also, the composite z-score was -0.21 in [8]; 0.229 in experiment [9]; -0.32 in [10]; -0.487 with Albumin (Bos taurus); -0.0319 in experiment [12]; -0.164 in [13]. Also, the composite z-score in experiment [14] is -0.54; in experiment [15], 1.95; in [16], -0.0788; in the experiment on Sam68 (KHDRBS1), -0.445; in experiment [17] it was 1.49; in [18], -0.898. In addition, the z-score in experiment [2] was -2.14. For the same molecule, in [11], the composite Z-score was -0.347 (inactive).

As to `C#CCCCON=C1C[C@@H](O)[C@@H](O)[C@@H]2[C@@H]3C(=O)N(CC)C(=O)[C@@H]3CC[C@H]12`, the composite z-score is 0.51 in experiment [1]; 0.278 in experiment [3]; -0.0398 in experiment [4]; -0.304 in experiment [5]; -0.089 in experiment [6]; -0.307 in experiment [7]. Further, the composite z-score in experiment [8] was -0.353; in [9], 0.779; in experiment [10], 0.573; with Albumin (Bos taurus), -0.0021; in [12] it was -0.118; in experiment [13], -0.148. In addition, the composite z-score in experiment [14] is 0.728; in experiment [15] it was 1.35; in experiment [16], 0.187; in the experiment on Sam68 (KHDRBS1), 0.866; in experiment [17], -0.0382; in [18], -0.357. This molecule came in with a z-score in experiment [2] of -0.0718. Also, the composite Z-score in experiment [11] is 0.52 (inactive).

As for `CC(CCC(=O)OC[C@H]1O[C@H](C#Cc2ccccc2)C=C[C@@H]1Oc1ccc(C)cc1)=NOC[C@@H](C)[C@H](OCc1ccccc1)C(C)C`, the composite z-score was -1.89 in [1]; -0.502 in experiment [3]; -1.24 in experiment [4]; -0.336 in experiment [5]; -0.0573 in experiment [6]; -0.899 in experiment [7]. Also, the composite z-score in experiment [8] is -0.902; in experiment [9], -0.746; in experiment [10], -0.79; with Albumin (Bos taurus), -0.607; in experiment [12] it was -0.325; in experiment [13] it was -0.226. The composite z-score in [14] is -0.0949; in [15], 1.47; in experiment [16] it was -0.427; with Sam68 (KHDRBS1) it was -1.2; in experiment [17], -0.606; in [18], -1.14. Further, in experiment [2], the z-score is -0.982. The composite Z-score in experiment [11] was 0.35 (inactive).

For `CCN1C(=O)[C@H]2[C@H]3[C@H](O)[C@H](O)CC(=NO[C@H](C)c4cn([C@@H]5COC[C@H]5O)nn4)[C@@H]3CC[C@H]2C1=O`, the composite z-score in [1] is -0.137; in experiment [3], 0.684; in experiment [4], -0.3; in [5], -0.4; in [6], -0.0445; in [7], -0.291. Moreover, the composite z-score in [8] was 0.0043; in experiment [9], -0.0938; in experiment [10], -0.23; with Albumin (Bos taurus), 0.0418; in [12], -0.0948; in experiment [13] it was -0.04. Further, the composite z-score in experiment [14] is -0.281; in [15], 0.151; in [16], -0.0932; with Sam68 (KHDRBS1), 0.126; in experiment [17], 0.244; in experiment [18] it was -0.0703. In experiment [2], this molecule showed a z-score of -0.936. Besides, in [11], the composite Z-score was -0.115 (inactive).

On to `COC(=O)[C@H](C)NC(=O)CCC1CC(OC(=O)NCc2ccc3c(c2)OCO3)CC2(CCCC(COC(=O)NCCc3ccc(Cl)cc3)O2)O1` (stereo not given in full), for which the composite z-score in experiment [1] was 0.536; in experiment [3] it was 1.13; in experiment [4] it was -0.209; in [5], -0.97; in [6] it was -0.0367; in [7] it was 0.0893. Also, the composite z-score was -0.111 in experiment [8]; 0.288 in experiment [9]; 0.202 in experiment [10]; 0.293 with Albumin (Bos taurus); 0.0129 in experiment [12]; -0.0974 in experiment [13]. The composite z-score in experiment [14] is 0.0233; in experiment [15], 0.043; in [16], -0.0478; in the experiment on Sam68 (KHDRBS1) it was 0.422; in experiment [17], 1.26; in [18], -0.455. Moreover, the z-score in experiment [2] is -0.562. Also, the composite Z-score in experiment [11] is 0.0601 (inactive).

As for `CO[C@@H]1COC(=O)[C@@H]2CCCN2C(=O)[C@@H](C)COC(=O)CCC[C@H]1C`, the composite z-score is 0.212 in experiment [1]; 0.83 in experiment [3]; -0.0691 in experiment [4]; -0.911 in [5]; -0.175 in [6]; -0.0553 in experiment [7]. For the same molecule, the composite z-score in experiment [8] is -0.346; in [9] it was 0.883; in experiment [10] it was 0.482; with Albumin (Bos taurus) it was 0.379; in experiment [12] it was 0.109; in experiment [13], -0.16. Moreover, the composite z-score in experiment [14] is -0.126; in experiment [15], 0.0072; in experiment [16], 0.557; in the experiment with Sam68 (KHDRBS1), 1.27; in [17], 0.438; in experiment [18], -0.0031. In experiment [2], this molecule registered a z-score of -0.016. Also, in [11], the composite Z-score was 0.305 (inactive).
